Screening data deposited in PubChem BioAssay by National Center for Advancing Translational Sciences (NCATS).
Pf growth 96h – Primary qHTS for delayed death inhibitors of the malarial parasite plastid, 96 hour incubation | P. falciparum luciferase reporter growth, 96 h | Potency, µM (highest dose often 28.7 µM), for the others: at the top dose activity change, negative = inhibition, most hits filed as inhibitors | 320,000 compounds, 6.9% hits | AID 504834, 2011; further: potency means the concentration at half of the fitted maximal effect; on the % scale 0 is the no-effect control and ±100 the full control effect
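Infected RBCs, 2% Hct / 0.05% parasitemia final; luciferase-reporter P. falciparum; cpd 96 h, 37 C, 5% CO2; luciferase detection reagent; luminescence.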
Shiga inhibitor – A qHTS for Small Molecule Inhibitors of Shiga Toxin; Vero cells, Shiga toxin protein synthesis inhibition reporter; inhibition, % at 38.7 µM; 290,000 compounds, 9.2% hits; in the data active means inhibition mostly above about 28%, no sharp cut-off; inactive means mostly below about 43%; further: 0% is about no effect
HCV inhibitor – qHTS Assay for Inhibitors of Hepatitis C Virus (HCV); Huh7.5.1 HCVcc-Cre infection, luciferase reporter, 44 h; Potency, µM (doses to about 41.8 µM), without a hit: top-dose activity change, negative = inhibition, hits mostly inhibitors; 340,000 compounds, 3.4% hits; further: potency means the concentration at half of the fitted maximal effect; on the % scale 0 is the no-effect control and ±100 the full control effect
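Compounds are dispensed onto cells plated 4 h earlier at 1,000 per well, with HCVcc-Cre virus (about 0.5 moi) added next. Following 44 h of culture, luminescent signal is measured for 15 sec after 15 min with substrate at room temperature.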
Pf growth 48h – Primary qHTS for delayed death inhibitors of the malarial parasite plastid, 48 hour incubation. P. falciparum luciferase growth in erythrocytes, 48 h. Potency, µM (highest dose often 28.7 µM), without a hit: at the highest dose activity change, negative = inhibition, hits mostly inhibitors. AID 504832, 2011. 310,000 compounds, 5.9% hits; further: potency means the concentration at half of the fitted maximal effect; on the % scale 0 is the no-effect control and ±100 the full control effect
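Growth was read as firefly luciferase luminescence after a 48 h, 37 C, 5% CO2 exposure of compounds to reporter-bearing P. falciparum cultures (0.1% parasitemia, 2% hematocrit final) in Albumax-supplemented RPMI 1640.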
Cycloheximide cs – Cycloheximide Counterscreen for Small Molecule Inhibitors of Shiga Toxin. cell reporter, cycloheximide protein synthesis inhibition counterscreen. max response, %. 300,000 compounds, 12% hits; in the data active means max response mostly above about 13%, no sharp cut-off; inactive means mostly below about 14%; further: read at 38.3 µM for the half of the compounds with a filed dose; 0% is about no effect
HCMV inh – qHTS Assay for inhibitors of the human cytomegalovirus (HCMV); HFF cells, HCMV-luciferase reporter, 72 h; stronger effect = lower value; activity change, negative = inhibition, % at 57.5 µM; 410,000 compounds, 4.5% hits; AID 1259415, 2018; in the data active means activity change below about -60%; inconclusive means no clear call, values can overlap the other calls; inactive means above about -39%; further: on the % scale 0 is the no-effect control and ±100 the full control effect
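Screen run at 2 compound doses on HFFs infected with reporter HCMV, MOI 1 PFU/cell. Luciferase activity from cell lysates at 72 h post infection gave inhibition relative to buffer-only and Salinomycin wells.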
* marks the source's active call; other numbers are inactive results; i = inactive; ? = inconclusive; nt = no result shown. A selection: hits, their analogues and other compounds. The true share with any hit is near 21%. Unless noted, the call rests on the fitted dose curve; in most records, active means well fitted inhibition curve with a large enough effect; inconclusive means small, poorly fitted or top-dose-only effect, or another doubt; inactive means no such curve, though single readings can be large or run the other way.

SMILES	Pf growth 96h	Shiga inhibitor	HCV inhibitor	Pf growth 48h	Cycloheximide cs	HCMV inh
Cc1ccc(NC(=O)C(=O)NCC2CCCO2)cc1 (stereo unspecified)	?	101*	9%	138%	58*	25
O=C(COc1ccc(Br)cc1Br)NC(=S)N1CCCc2ccccc21	nt	54	-25%	?	48*	nt
Cc1nc(Sc2ccccc2)c(C#N)c(C)c1[N+](=O)[O-]	?	-13	?	7.4µM*	-3	-103*
Cc1no[n+]([O-])c1COc1ccc(/C=N/n2nnnc2N)cc1	12µM*	25	-18%	-29%	-4	-14
COc1ccccc1N1CCN(C(=O)c2ccc(COc3cccc4c3OC(C)(C)C4)cc2)CC1	?	nt	?	10µM*	nt	-17
COc1ccccc1C(=O)Nc1cc2c(cc1N1CCCC1)n(C)c(=O)c(=O)n2C	nt	nt	nt	nt	nt	11
Cc1nc2ccccc2c2oc(C(=O)Nc3ccc4c(c3)OCCO4)cc12	?	-6	13µM*	nt	1	-31
CC(C)CN(C(=O)C(c1ccccc1)c1ccccc1)c1c(N)n(CC(C)C)c(=O)[nH]c1=O	-16%	13	4%	?	6	-11
O=C(N/N=C\c1ccc(Cl)s1)c1cccs1	?	85	4%	nt	43*	5
COc1cc(OC)cc(-c2cc3c(Nc4cccc(O)c4)nccc3[nH]2)c1	nt	nt	nt	nt	nt	25
CC1=C(C(=O)N2CCCCCC2)CC(CC(=O)NC(c2ccccc2)c2ccccc2)C(=O)N1Cc1ccccc1 (stereo unspecified)	nt	nt	nt	nt	nt	-2
CC(C)(C)n1cnc2cc(NCc3ccccc3O)ccc21	?	66*	-11%	-3%	49*	53
COc1ccccc1-c1ccc(SCC(=O)Nc2cc(C)on2)nn1	41%	18	-24%	5%	25	-19
COc1cc(Cl)c(C)cc1NC(=O)Cc1cccs1	-5%	-4	3.5µM*	3%	2	-19
Cc1cc(Nc2cccc(Cl)c2)nc(-c2ccccc2O)n1	-83%	3	?	?	-5	4
COc1cc(C=NCc2ccccc2)ccc1O	nt	nt	nt	nt	nt	14
Cc1cc(-n2c(SCC(=O)Nc3ccc(Br)cc3)nc3n[nH]c(C)c3c2=N)ccc1Cl	44%	-4	-16%	?	1	-75*
O=C(CCC(=O)N1CCOCC1)NCCc1ccccc1	76%	nt	-1%	84%	nt	47
Cc1ccc(C)c(S(=O)(=O)c2nnn3c2nc(NCc2ccc4c(c2)OCO4)c2sccc23)c1	nt	nt	nt	nt	nt	-79*
C=CCn1c2ccccc2c2nnc(SCC(=O)Nc3c(C)n(C)n(-c4ccccc4)c3=O)nc21	-19%	-9	?	?	-1	2
COc1ccc(-c2cccc([C@H]3[C@@H]4C=CC[C@@H](C)[C@@H]4C(=O)N3Cc3ccccc3)c2)cc1	nt	i	?	nt	8	-22
C=CCN(C(=O)Nc1ccc(OC)cc1)c1nnc(-c2ccncc2)s1	?	34	3%	32%	10	22
CC(C)c1csc(CN2CCC(N3CCC(C(=O)NCC4CCCO4)CC3)CC2)n1 (stereo unspecified)	?	8	-1%	-16%	1	?
O=C1C2C3C=CC(C3)C2C(=O)N1c1ccc(Cc2ccncc2)cc1 (stereo unspecified)	47%	-17	-28%	4%	5	-67*
COc1cc(CNc2ccccc2)c([N+](=O)[O-])cc1OC	i	nt	-24%	13µM*	1	-21
SMILES	Pf growth 96h	Shiga inhibitor	HCV inhibitor	Pf growth 48h	Cycloheximide cs	HCMV inh
CCC(=O)Oc1ccc2c(c1)CCC1C2CC[C@]2(C)C(OC(=O)CC)CCC12 (stereo partly specified)	nt	4	nt	nt	9	nt
Cc1occc1-c1nnc(SCc2nnc(-c3ccc(Cl)cc3)o2)n1C	-27%	65*	-8%	22%	31*	18
CCc1ccc(NC(=O)Cn2c(=O)n(CCC(C)C)c(=O)c3cccnc32)cc1	nt	nt	nt	nt	nt	24
CC(=O)Nc1ccc(NC(=O)c2nc(SCc3ccccc3C)ncc2Cl)cc1	nt	nt	nt	nt	nt	-15
NC(=O)c1ccccc1NC(=O)/C=C/c1ccccc1	3%	63*	-22%	165%	34*	122
CCOC(=O)Cn1nc(C)cc1NC(=O)c1cccnc1	30%	19	-2%	-16%	12	-15
O=C(CCC(=O)Nc1ccccc1)N/N=C/c1ccco1	-6%	-5	4%	12%	6	-9
COc1cnc(SC)nc1Nc1ccc(C#N)cc1	0%	-18	22µM*	?	-3	-35
O=C(c1ccccc1)N1N=C(C(F)(F)F)CC1(O)c1ccc(F)cc1 (stereo unspecified)	2%	59*	2%	18%	25*	-3
CCOC(=O)C1=C(C)N(C)C(=S)NC1c1ccc(Cl)cc1Cl (stereo unspecified)	15µM*	-6	-9%	-17%	-5	-28
O=c1c2ccccc2nnn1CSc1nnc(-c2ccco2)o1	1.2µM*	38	8%	-3%	20*	-17
Cc1ccc(O)c(CP(=O)(c2ccccc2)c2ccccc2)c1	?	-1	-29%	?	-1	0
O=C(CSc1ccc2c(c1)OCCO2)Nc1ccc(Cl)cn1	-21%	43	-22%	3%	2	-86*
Cc1ccc(CN2CCC(c3nc4ccc(Cl)cc4[nH]3)CC2)cc1	?	-9	11µM*	8.3µM*	-4	-20
CNC(=O)Nc1ccccc1F	37%	-21	21%	nt	-5	10
CC(C)n1cnc2cc(NCc3ccco3)ccc21	38%	72*	-7%	62%	41*	62
COCC(=O)N/N=C\c1ccccc1OC/C=C/c1ccccc1	232%	-7	-14%	-2%	-1	67
CC1C(=O)N2CCCc3cc(S(=O)(=O)Nc4ccc(Br)cc4F)cc1c32 (stereo unspecified)	nt	nt	nt	nt	nt	6
CCC(C)(C)NC(=O)C(c1cccn1C)N(Cc1ccc(OC)cc1)C(=O)Cn1nnc2ccccc21 (stereo unspecified)	?	-9	3%	9.3µM*	-2	-23
CC(C)(C)OC(=O)NS(=O)(=O)NCc1ccco1	nt	12	nt	nt	6	nt
CCN(c1cccc(C)c1)S(=O)(=O)c1nnc(NC(=O)c2ccco2)s1	?	-15	8%	22%	-3	-18
